The entries come from a sample that favours hits as a whole.
NPSR antagonist: neuropeptide S receptor (human) antagonism, cAMP; Q6W5P4; CHO-NPSR cells, cAMP TR-FRET, antagonist mode; Potency, µM (highest dose often 38.3 µM), hits mostly inhibitors; 220,000 tested, 1% active; AID 1461; also: nearly all actives have a fitted effect of over 50% in size
Target sequence (Q6W5P4 whole entry, looked up): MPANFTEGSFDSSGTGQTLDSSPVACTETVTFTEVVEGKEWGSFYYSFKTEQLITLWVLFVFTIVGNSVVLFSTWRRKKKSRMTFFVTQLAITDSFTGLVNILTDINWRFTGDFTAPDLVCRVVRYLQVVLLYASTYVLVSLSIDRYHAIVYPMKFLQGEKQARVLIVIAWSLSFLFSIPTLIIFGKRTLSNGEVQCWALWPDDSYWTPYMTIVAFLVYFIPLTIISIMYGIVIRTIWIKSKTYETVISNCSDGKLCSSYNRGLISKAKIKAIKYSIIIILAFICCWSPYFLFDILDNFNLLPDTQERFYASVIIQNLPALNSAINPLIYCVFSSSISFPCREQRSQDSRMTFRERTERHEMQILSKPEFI
ERK EGF inh: EGF-driven ERK pathway inhibition; 130,000 tested, 0.41% active; AID 1454; Potency, µM (titrated, usually from 11.5 µM), usual class: inhibitors; HEK293-V1b, EGF-stimulated phospho-ERK AlphaScreen; also: nearly all actives have a fitted effect of over 55% in size
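EGF-stimulated (25 nM, 5 min) phospho-ERK in HEK293 cells stably expressing V1b, cells pretreated 30 min with compound at 37C. Homogeneous AlphaScreen read on lysates.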
Large screens that a line does not name were inactive; ! = a repeat was not active. Calls follow the shape of the dose curve; as a rule, active = well fitted curve in the direction sought with a large enough effect; inconclusive = small, poorly fitted or top-dose-only effect, or another doubt; inactive = no such curve, though single readings can be large; an effect the other way counts as inactive or inconclusive.

COc1cccc([C@@H]2Oc3ccc(OC)cc3C(=O)[C@H]2OC(=O)NCc2ccco2)c1	none (no result: NPSR antagonist)
O=c1onc2n1-c1cc(Br)ccc1OC2	none
Cn1c(=O)c2c(nc(N3CCOCC3)n2C/C=C/c2ccccc2)n(C)c1=O	none
Nc1[nH]n(-c2ccccc2)c(=O)c1N=Nc1ccc2c(c1)OCCO2	ERK EGF inh inconclusive
O=C(CSc1nccn1Cc1ccccc1)Nc1nccs1	none (no result: ERK EGF inh)
COc1cccc(CNc2ccc(Br)cn2)c1O	none (no result: ERK EGF inh)
O=C(Nc1ccc(Cl)c(Cl)c1)Nc1cc(C(=O)NC2CC2)ccc1Cl	ERK EGF inh 28µM
O=C(/C=C/c1ccccc1)c1ccc(O[C@H]2OC(CO)C(O)C(O)C2O)cc1O (stereo partly drawn)	none (no result: NPSR antagonist)
O=C1c2cccc3cccc(c23)C(=O)N1CCN1CCN(CC(O)COCc2ccc(Cl)cc2)CC1 (stereo not drawn)	ERK EGF inh 32µM
O=C(Nc1ccc(N2CCCC2)c(Cl)c1)c1ccco1	none (no result: ERK EGF inh)
Cc1cc(C)c(NC(=S)NC(NC(=O)c2ccccc2)C(Cl)(Cl)Cl)c(C)c1 (stereo not drawn)	none
COc1cccc(/C=N/Nc2nc(Nc3ccccc3)nc(-n3nc(C)cc3C)n2)c1O	NPSR antagonist 2.5µM (no result: ERK EGF inh)
CNC(=S)N/N=C1\C(=O)c2cccc3cccc1c23	NPSR antagonist 3.2µM (no result: ERK EGF inh)
CCCC(=O)N1CCN(c2ccc(NC(=O)c3ccc([N+](=O)[O-])o3)cc2)CC1	NPSR antagonist 7.9µM
CCCCNc1nc(C)nc2c1nc(-c1ccccc1)n2C(C)CCCN(CC)CC (stereo not drawn)	none (no result: NPSR antagonist)
O=c1c2ccccc2cnn1-c1ccc2ccccc2c1	none (no result: ERK EGF inh)
CCCCC(=O)OCC(=O)Nc1ccc(C)c(F)c1	none
CCN(CC)CCN1C(=O)C(O)=C(C(=O)c2cc3cccc(OC)c3o2)C1c1ccc(F)cc1 (stereo not drawn)	none
CCn1c(=O)cc(SCC(=O)NCC2CCCO2)c2ccccc21 (stereo not drawn)	none (no result: ERK EGF inh)
CC(C)[C@@H](CC(=O)N[C@@H]1CCCC[C@H]1C(=O)N[C@H](CC(=O)N[C@@H](CCC(=O)O)CC(=O)O)Cc1ccccc1)NC(=O)C[C@H](CO)NC(=O)[C@@H]1CCCC[C@H]1N	none (no result: NPSR antagonist)
COC(=O)C1=C(Nc2cc(Cl)cc(Cl)c2)CSC1	none
CC(=O)OCC1=C(C(=O)O)N2C(=O)[C@@H](NC(=O)CSc3ccncc3)[C@@H]2SC1	none (no result: NPSR antagonist)
Cc1nc2ccc(S(=O)(=O)Nc3ccc(-c4nc5cccnc5s4)cc3)cc2s1	none
C/C(=N/NC(N)=S)c1cc2ccc(O)cc2oc1=O	none
O=C1CC(=O)N2N=C(c3ccc([N+](=O)[O-])cc3)SC2=N1	none
OCC1(Cc2ccccc2)CCN(Cc2ccc(C(F)(F)F)cc2)CC1	none
CCOC(=O)c1cnc2cc3c(cn2c1=O)CCCC3	none (no result: ERK EGF inh)
O=C(O)CCCN1C(=O)/C(=C/c2cn(-c3ccccc3)nc2-c2cccs2)SC1=S	NPSR antagonist 3.2µM
NC(=S)c1cc2ccc(O)cc2oc1=O	NPSR antagonist 5µM (no result: ERK EGF inh)
O=C(Nc1ccc(Cl)c(Cl)c1)c1ccc(Cl)c(Cl)c1	none
CC(C)C(OC(=O)c1cccc(S(=O)(=O)NCC(F)(F)F)c1)C(=O)NC(N)=O (stereo not drawn)	ERK EGF inh inconclusive
CC1CCN(C2=C(NS(=O)(=O)c3ccc(Cl)cc3)C(=O)c3ccccc3C2=O)CC1	ERK EGF inh 16µM
CCc1nnc(N/N=C/c2ccc(N3CCC(C)CC3)c([N+](=O)[O-])c2)n1N	none
O=C1c2c(O)ccc(O)c2C(=O)c2c(NCCNCCO)ccc(NCCNCCO)c21	NPSR antagonist 10µM, ERK EGF inh 20µM!
CC(=O)N1CCN(c2nc(CC(C)C)c3c(c2C#N)CCC3)CC1	none (no result: ERK EGF inh)
COC(=O)c1c(NC(NC(=O)c2ccccc2)(C(F)(F)F)C(F)(F)F)sc2c1CCN(C)C2	none
Cn1c(=O)cc(SCC(=O)NCC2CCCO2)c2ccc(Cl)cc21 (stereo not drawn)	NPSR antagonist 10µM
Cc1ccc(-c2csc(=Nc3cccnc3)n2CCCn2ccnc2)cc1C	ERK EGF inh 28µM
CC(C)(C)CC(=O)Nc1nn[nH]n1	none
Cc1cccc(C(=O)NNC2=C(C(=O)C(F)(F)F)CCC2)c1O	none (no result: ERK EGF inh)
CCC(CC)Nc1ccc(C(CC(N)=O)NC(=O)Cc2ccc(Br)cc2)cc1[N+](=O)[O-] (stereo not drawn)	none
Oc1ccc(/C=N/N2CCN(C3c4ccccc4-c4ccccc43)CC2)cc1	ERK EGF inh inconclusive
CCC(=O)N1CCN(c2ccc(NC(=O)c3ccc([N+](=O)[O-])o3)cc2)CC1	none
COc1cccc(N=c2oc3cc(O)ccc3cc2C(=O)NCC2CCCO2)c1 (stereo not drawn)	ERK EGF inh 28µM
O=C(O)c1cccc(NC(=S)NC(NC(=O)c2cccc([N+](=O)[O-])c2)C(Cl)(Cl)Cl)c1 (stereo not drawn)	ERK EGF inh inconclusive
CCCCNC(=S)N/N=C1\C(=O)c2cccc3cccc1c23	none (no result: ERK EGF inh)
CCOC(=O)N1CCc2c(sc(NC(=O)CN3CCN(C)CC3)c2C(=O)Nc2ccccc2)C1	none
CC(=O)Nc1ccc(S(=O)(=O)NC2=C(N3CCN(Cc4ccccc4)CC3)C(=O)c3ccccc3C2=O)cc1	none (no result: ERK EGF inh)
CC(=O)c1ccccc1OCC(O)CN1CCN(CCN2C(=O)c3cccc4cccc(c34)C2=O)CC1 (stereo not drawn)	ERK EGF inh 25µM
Cc1nn(CCc2nn[nH]n2)c2nc(-c3ccc(C4CCCCC4)cc3)cc(C(F)(F)F)c12	NPSR antagonist 13µM
COC(=O)CSc1nc(N)c(C#N)c(-c2ccc(O)cc2)c1C#N	none
Cc1cccc(/C=C/C(=O)c2cc(Br)ccc(=O)c2O)c1	NPSR antagonist 10µM (no result: ERK EGF inh)
Oc1ccc(/C=N/N2CCN(C3c4ccccc4-c4ccccc43)CC2)cc1O	NPSR antagonist 10µM, ERK EGF inh inconclusive
CCc1c(C)sc(NC(=S)Nc2nc(C)cc(C)n2)c1C(=O)OC	none
O=C(Nc1nc(-c2cccs2)cs1)c1ccc(S(=O)(=O)N2CCCCC2)cc1	none (no result: ERK EGF inh)
CC(=O)c1ccc(Nc2ccc(-c3ccccc3F)nn2)cc1	none
CC1(C)Cc2nc3scc(NC(=O)c4ccccc4)c3cc2CO1	none
COC(=O)c1sc(N2C(=O)c3oc4ccccc4c(=O)c3C2c2cccc(O)c2)nc1C (stereo not drawn)	none
N#Cc1ccc(CS(=O)(=O)c2nnnn2C2CCCCC2)cc1	none (no result: NPSR antagonist)
CC(C)Cc1nc(N2CCN(C(=O)c3ccccc3)CC2)c(C#N)c2c1CCC2	NPSR antagonist 2µM (no result: ERK EGF inh)
O=C(NC1CCCCC1)C(c1cccnc1)N(CCc1ccccc1)C(=O)Cc1cccs1 (stereo not drawn)	none
Cc1ccc(N=CC2=C(O)CC(c3ccccc3Cl)CC2=O)cc1 (stereo not drawn)	ERK EGF inh 20µM
COC(=O)C1=C(C)NC2=C(C(=O)CCC2)C1c1ccc(-c2ccsc2C(=O)OC)o1 (stereo not drawn)	none
CCOC(=O)C1=C(SCC)c2cc3c(n2C1=O)CCCC3	NPSR antagonist 13µM, ERK EGF inh 25µM
CC(=O)[C@@]1(O)CC[C@H]2[C@@H]3CCC4=CC(=O)CC[C@]4(C)[C@H]3CC[C@@]21C	none
O=C(CCCN1C(=O)/C(=C/c2cccs2)SC1=S)Nc1ccccn1	none
CCCCN(c1ccccc1)S(=O)(=O)c1cccc2cccnc12	none
COc1ccc(N2C(=O)c3ccccc3C2=O)cc1	none
O=S(c1ccc2ccccc2c1)c1cnns1 (stereo not drawn)	NPSR antagonist 10µM (no result: ERK EGF inh)
Fc1ccc(C(c2ccc(F)cc2)N2CCN(C/C=C/c3ccccc3)CC2)cc1	NPSR antagonist inconclusive
CCOC(=O)c1c(NC(=O)CN2CCCc3ccccc32)sc(C(C)=O)c1C	none (no result: ERK EGF inh)
CN(Cc1ccccc1)c1ccc(C(CC(N)=O)NC(=O)Cc2ccc(Br)cc2)cc1[N+](=O)[O-] (stereo not drawn)	ERK EGF inh 32µM
CCOc1ccccc1CN1C(=O)c2ccccc2C1C(=O)NC(C)CC (stereo not drawn)	none (no result: ERK EGF inh)

Source: PubChem BioAssay
